This is a sample that favours compounds with a hit; in the whole collection about 11% have one here.
G9a inh: blocks human histone lysine methyltransferase G9a. Q96KQ7. G9a H3K9 monomethylation, AlphaScreen, 2 h. Potency, µM (highest dose often 102 µM), most hits filed as inhibitors. 350,000 tested, 8.8% active; also: nearly all actives have a fitted effect of over 75% in size
Target sequence (Q96KQ7 913-1193 limits assumed): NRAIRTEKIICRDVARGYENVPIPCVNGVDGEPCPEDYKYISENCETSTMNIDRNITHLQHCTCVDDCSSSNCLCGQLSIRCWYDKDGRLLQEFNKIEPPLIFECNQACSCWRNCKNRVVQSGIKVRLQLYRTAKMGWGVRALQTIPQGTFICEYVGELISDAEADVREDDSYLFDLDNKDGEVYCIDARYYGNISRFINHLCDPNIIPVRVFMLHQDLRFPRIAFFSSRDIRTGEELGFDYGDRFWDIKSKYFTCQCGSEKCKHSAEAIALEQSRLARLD
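Compounds were preincubated with 20 nM G9a for 15 min, after which biotinylated H3K9 peptide (500 nM) and SAM (20 uM) started a 2 h room-temperature reaction. Monomethylated product was quantified by antibody-based AlphaScreen chemiluminescence.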
Sfp PPTase inh: Sfp phosphopantetheinyl transferase inhibition | Q9F4F7 | Biochemical Sfp PPTase activity, qHTS | Potency, µM, most hits filed as inhibitors | 310,000 tested, 3.5% active | AID 1490;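 also: the enzyme is Sfp with the accession as filed and its product quenches rhodamine fluorescence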
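Buffer: 50 mM Hepes-Na pH 7.6, 10 mM MgCl2, 0.01% Nonidet P-40, 0.01% BSA. Enzyme 15 nM, pre-exposed to compound 15 min; substrates then added and fluorescence change tracked over 30 min.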
Tau ThT inhib: blocks human tau fibril formation measured by thioflavin T; 270,000 tested, 2.1% active; P10636; AID 1460; Potency, µM (doses to about 57.4 µM), most hits filed as inhibitors; recombinant tau K18 P301L, heparin-induced fibrillization, ThT fluorescence; also: nearly all actives have a fitted effect of over 55% in size
Target sequence (P10636 561-689 P618L limits assumed): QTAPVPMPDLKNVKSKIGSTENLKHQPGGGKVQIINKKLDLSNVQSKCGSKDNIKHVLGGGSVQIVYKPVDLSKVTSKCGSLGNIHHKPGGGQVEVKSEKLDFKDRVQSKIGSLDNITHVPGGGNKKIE
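Fibril formation assay: tau K18 P301L at 15 uM with trace Alexa 594 label, heparin inducer 20 uM, pH 7 sodium acetate buffer, 37 C for 6 hr; endpoint ThT signal.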
Coupling enz: coupling enzyme interference in Giardia aldolase counter-screen. 290,000 tested, 0.67% active. AID 2472. coupling enzyme system counterscreen, AmpLite Red fluorescence. activity change, negative = inhibition, % at 58.2 µM, hits read low; in the data active = activity change below about -30%
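Counterscreen of the coupled detection system alone, without aldolase: glyceraldehyde-3-phosphate coupling enzymes plus AmpLite Red readout. Compounds at 57.5 uM final, 10 min RT preincubation, 20 min RT reaction, fluorescence 525/598 nm.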
Tau fluor cs: counter-screen for tau fibril formation inhibitors; tau K18 P301L (four-repeat tau fragment) Alexa594 fluorescence, heparin fibrillization; Potency, µM (doses to about 57.7 µM); 280,000 tested, 0.93% active; also: nearly all actives have a fitted effect of over 55% in size
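Human K18 P301L tau (15 uM unlabeled plus 0.24 uM Alexa 594-labeled, final) in 100 mM sodium acetate pH 7 was mixed with compound and 20 uM heparin and incubated 6 hr at 37 C.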
Tau fibril FP: tau fibrillization inhibition (FP) | K18 P301L tau heparin fibrillization, Alexa594 FP, 6 h | P10636 | AID 1468 | 280,000 tested, 0.39% active | Potency, µM (series often up to 57.7 µM), hits mostly inhibitors; also: nearly all actives have a fitted effect of over 55% in size
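Read-out: fluorescence polarization of Alexa 594-labeled tau (0.24 uM), 555 nm excitation, 632 nm emission. Mixtures held 15 uM unlabeled K18 P301L, compound and 20 uM heparin, pH 7 acetate buffer, incubated 6 hr at 37 C.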
Numbers stand for hits; – = inactive; ? = inconclusive; · = no result given; ! = not active in a repeat; [ ] = dose if it differs, or a comment. Unless noted, calls follow the shape of the dose curve; as a rule, active = well fitted curve in the direction sought with a large enough effect; inconclusive = small, poorly fitted or top-dose-only effect, or another doubt; inactive = no such curve, though single readings can be large; an effect the other way counts as inactive or inconclusive.

SMILES	G9a inh	Sfp PPTase inh	Tau ThT inhib	Coupling enz	Tau fluor cs	Tau fibril FP
O=c1[nH]c(=S)[nH]c(O)c1N=Nc1ccc(S(=O)(=O)N2CCOCC2)cc1	·	–	?	–	–	–
CCC(C)C1O[C@]2(C=CC1C)CC1CC(C/C=C(\C)[C@H](OC3CC(OC)C(O[C@H]4CC(OC)[C@@H](O)C(C)O4)C(C)O3)[C@@H](C)/C=C/C=C3\COC4C(O)C(C)=C[C@H](C(=O)O1)[C@@]34O)O2 (some centres not stated)	–[2.33 µM]	–	–	–	–	–
Cc1c(C=O)c2ccccc2n1Cc1ccccc1	·	–	·	–	·	·
CCN1C(=O)NC(=O)/C(=C\c2cn(CC(=O)N3CCCCC3)c3ccccc23)C1=O	–	–	·	–	·	·
CN1C(=O)NC(=O)/C(=C\c2ccc([N+](=O)[O-])o2)C1=O	12.6µM	39.8µM	28.2µM	–	–	?
COCCNP(=O)(c1ccccc1)c1nc2ccccc2s1 (configuration not stated)	–[12.7 µM]	–	–	–	–	–
CCOC(=O)C1(CCc2ccccc2)CCN(C2CCSCC2)CC1	·	79µM	–	–	–[2.34 µM]	–[2.34 µM]
COC1=CC(=O)O[C@@H](/C=C\c2ccccc2)C1	–[21.5 µM]	–	·	–	·	·
C=CCN1CC[C@]23c4c5ccc(O)c4O[C@H]2/C(=N/NC(=O)c2ccccc2)CC[C@@]3(O)[C@H]1C5	35µM	–	–	–	–	–
OC12C3C4CC5C6C4C1C6C(C53)N2CCc1cccc(F)c1 (configuration not stated)	·	–	·	–	·	·
CN1C(=O)NC(=O)/C(=C/c2ccc([N+](=O)[O-])o2)C1=O	·	17.8µM	12.6µM	–	–	?
CCN1C[C@@]2(COC)CCC(OC)[C@]34C5C[C@]6(O)[C@@H](OC)C[C@](OC(C)=O)(C([C@H](OC)C23)[C@H]14)C5[C@H]6OC(=O)c1ccc(OC)cc1 (some centres not stated)	·	–	·	–	·	·
CCCCN1C(=O)/C(=C/C=C/c2ccco2)C(=O)NC1=S	7.94µM	28.2µM	15.8µM	–	–	?
CC(C)(C)N(NC(=O)c1ccccc1)C(=O)c1ccccc1	–	–	–	–	–	–
CCN1C[C@@]2(COC)CC[C@H](O)[C@@]34[C@@H]2C[C@@H]([C@@H]13)[C@]1(O)C[C@@H](OC)C2C[C@H]4[C@H]1[C@H]2OC(C)=O	–[21.5 µM]	–	·	–	·	·
Cn1cc([N+](=O)[O-])c(C(=O)Nc2ccc3c(C(F)(F)F)cc(=O)oc3c2)n1	–	–	·	·	·	·
O=c1[nH]c(=S)n(C2CC2)c(O)c1/C=N/Nc1ccccc1	1.41µM	50.1µM	11.2µM	–	–	?
c1ccc2sc(C3(N4CCCCC4)CCCCC3)cc2c1	8.9µM!	–	–	–	–	–
O=[N+]([O-])c1ccccc1CNCCc1c[nH]c2ccccc12	·	–	·	–	·	·
CCOP1(=S)Oc2cc3c(cc2C(C(=O)OC)(C(F)(F)F)O1)OCO3 (configuration not stated)	?	25µM	?	–	–	–
CC(O)CN(CCN(CC(C)O)CC(C)O)CC(C)O (configuration not stated)	–[12.7 µM]	79µM	·	·	·	·
CC1=CC(=O)NP(=O)(Oc2ccc3ccccc3c2)N1 (configuration not stated)	3.5µM	7.9µM	–	–	–	–
O=[N+]([O-])c1cc(-c2ccc([As](=O)(O)O)cc2)ccc1[As](=O)(O)O	50.1µM	–	–	–	–	–
CCCOc1ccc2[nH]cc(C3=CCNCC3)c2n1	·	?	?	–	–	–
CCNC(=S)NCCC1=c2ccccc2=N/C1=C\c1c(O)n(C)c(=O)n(C)c1=O	10µM	16µM	?	–	–	–
SMILES	G9a inh	Sfp PPTase inh	Tau ThT inhib	Coupling enz	Tau fluor cs	Tau fibril FP
CC(C)C(=O)Nc1ccc([N+](=O)[O-])c(C(F)(F)F)c1	2.51µM!	–	–	–	–	–
O=[N+]([O-])/C=C1\NCCN1Cc1ccc(Cl)nc1	50µM!	–	–	–	–	–
CC(C)C1C(=O)N2CCC[C@H]2[C@]2(O)O[C@](NC(=O)[C@@H]3C=C4c5cccc6[nH]cc(c56)C[C@H]4N(C)C3)(C(C)C)C(=O)N12 (some centres not stated)	–	?	?	·	?	?
O=[N+]([O-])NC1=NCCN1Cc1ccc(Cl)nc1	·	–	·	–	·	·
O=c1[nH]c(=S)[nH]c(O)c1N=Nc1cccc(S(=O)(=O)N2CCOCC2)c1	50.1µM	–	?	–	–	–
Cc1noc(C)c1C(=O)N1CCC2(CCCN(CC(C)C)C2)CC1	–[12.7 µM]	–	·	–	·	·
CCCCN1C(=O)/C(=C/c2ccc(N(C)C)cc2)C(=O)N(Cc2ccco2)C1=O	–[12.7 µM]	–	?	–	–	–
C[C@@]12CCC(=O)C=C1C=C[C@H]1[C@H]3CC[C@](O)(CCC(=O)O)[C@]3(C)CC[C@@H]12	–[21.5 µM]	–	·	–	·	·
O=C1NC(=O)N(Cc2ccccc2)C(=O)/C1=C\c1ccco1	35.5µM	–	?	–	–	–
CCC12CN3CC(CC)(CN(C1)C3c1ccccn1)C2=O (configuration not stated)	0.447µM	·	–	·	–	–
O=C(NCc1c(-n2cccc2)sc2c1CCCC2)Nc1cccc(C(F)(F)F)c1	–	·	?	·	?	?
CCOC(=O)C1(CCCc2ccccc2)CCN(C2CCCC2)CC1	–	–	?	–	–	–
CCC(C)n1c(O)c(C=NCCc2ccccc2)c(=O)[nH]c1=S (configuration not stated)	–	–	–	–	–	–
CCN(CC)CCCCN1c2ccccc2Oc2ccc(Cl)cc21	·	–	·	–	·	·
O=C1NC(=O)N(Cc2ccco2)C(=O)/C1=C/c1cccn1CCOc1ccccc1Cl	?	–	–	–	–	–
CN1CCCC2(CCN(C(=O)c3ccco3)CC2)C1	–[12.7 µM]	–	·	–	·	·
O=c1[nH]c(=S)n(C2CC2)c(O)c1/C=N/Nc1cccc2ccccc12	1.41µM	20µM	11.2µM	-53.0	?	?
O=C1NC(=O)C(=Cc2ccc(SC3CCCCC3)o2)C(=O)N1	11µM	28µM	?	–	–	–
CC1=NN(c2ccccc2)C(=O)C1/C=C1\C(=O)NC(=O)N(c2ccc(C)c(C)c2)C1=O (configuration not stated)	44.7µM	–	11.2µM	–	–	–
O=C(O)c1c[nH]c2ccc(S(=O)(=O)N(CCCl)CCCl)cc12	17.8µM	–	–	–	–	–
Cc1ccc(S(=O)(=O)n2[nH]c(=O)cc2NC(=O)c2cccs2)cc1	?	–	?	–	–	?
COc1ccccc1N=c1scc(-c2ccc(S(=O)(=O)N3CCCC3)cc2)n1C	10µM	·	?	·	?	–
C=C(C)[C@H]1C2C(=O)O[C@H]1[C@H]1OC(=O)[C@@]34O[C@@H]3C[C@]2(O)[C@@]14C	–	–	–	–	–	–
CCC(=O)Nc1cccc(-c2nnc(SCC(=O)NCc3ccco3)n2C)c1	50.1µM	–	–	–	–	–
COc1ccc(CN2C(=O)NC(=O)/C(=C/c3ccc(OC)c(OC)c3OC)C2=O)cc1	·	39.8µM	–	–	–	–
